# Test results as given in PubChem BioAssay AID485317 (Broad Institute, 2010).
# In all, about 290,000 compounds went through this assay and about 11,000 (3.8%) were called active.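 How the source made its calls: active means mean replicate inhibition above about 79%, with every replicate also reaching it (limit read from the data); inconclusive means only one of the two criteria met; inactive means mean below limit and not every replicate reaching it.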 Many of the other results were omitted from the sample, so actives are more common in it than they were.
# Molecular target: FAD-linked sulfhydryl oxidase ALR (Homo sapiens) (UniProt P55789)
# Test: inhibitors of human ALR sulfhydryl oxidase, primary screen, biochemical, H2O2 detection, HRP-luminol luminescence, single point (AID 485317)
# Details: purified ALR, DTT oxidation, active compounds read high, concentration not given here
# Chain of FAD-linked sulfhydryl oxidase ALR (Homo sapiens) (P55789 whole entry, looked up): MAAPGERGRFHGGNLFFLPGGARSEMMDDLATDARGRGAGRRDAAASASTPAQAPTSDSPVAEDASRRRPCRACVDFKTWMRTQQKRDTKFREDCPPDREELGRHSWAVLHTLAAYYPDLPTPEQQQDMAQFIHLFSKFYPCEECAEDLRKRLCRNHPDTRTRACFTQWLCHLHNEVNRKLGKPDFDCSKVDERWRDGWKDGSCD
row,Compound,inhibition
1,O=C(NCCC1CCCCN1S(=O)(=O)c1ccc(Cl)cc1)C(=O)NCc1ccco1 (stereo not drawn),-1.02% (inactive)
2,Oc1ccc2ccccc2c1N=Nc1nccs1,-13.2% (inactive)
3,CCn1c(CNc2ccc(OC)cc2)nnc1SCC(=O)c1ccc(OC)cc1,98.6% (active)
4,CC(=O)Nc1ccc(NC(=O)COC(=O)c2ccccc2C(=O)c2ccccc2)cc1,0.353% (inactive)
5,C=C(C)CNC(=S)/N=c1\scc(C)n1CC,18% (inactive)
6,COc1ccccc1N1CCC(N2CCN(CC(C)(C)C)C(CCO)C2)CC1 (stereo not drawn),21.8% (inactive)
7,O=C1C=C(c2cccc(Br)c2)C[C@@H](c2ccc(F)cc2)C1,-0.0525% (inactive)
8,CC(C)(C)Oc1ccccc1Nc1nc(NCCO)nc(N2CCCC2)n1,6.57% (inactive)
9,COc1ccc(S(=O)(=O)N2CCCCC2)cc1NC(=O)COc1ccccc1,-4.75% (inactive)
10,COc1cccc(N(CC(=O)N2CCc3ccccc3C2)S(C)(=O)=O)c1,-14.9% (inactive)
11,N#CCC(=O)N/N=C/c1ccc(SCC(=O)Nc2ccccc2)o1,93.3% (active)
12,CCOc1ccc(-n2c(SC(C)C(=O)OC)nc3c(c2=O)SCC3)cc1 (stereo not drawn),-1.69% (inactive)
13,O=C(CC1SC(N2CCOCC2)=NC1=O)Nc1ccccc1F (stereo not drawn),-2.71% (inactive)
14,O=C(CCSc1ccccc1)N1CCN(c2ccccc2F)CC1,-13.1% (inactive)
15,COc1cc(/C=N\Nc2nc(-c3cccs3)c(NC(C)=O)s2)ccc1O,98.9% (active)
16,COc1ccc(N2CCN(Cc3nnc(-c4ccccc4)o3)CC2)cc1,35.1% (inactive)
17,C/C(=N\Nc1nc2ccccc2[nH]1)c1cccs1,99% (active)
18,O=C(COC(=O)COc1cc(Cl)c(Cl)cc1Cl)NC1CC1,-25.6% (inactive)
19,Nc1nnc(SCC(=O)NCC(=O)Nc2ccc(F)c(F)c2F)s1,1.09% (inactive)
20,COC(=O)c1ccccc1NC(=O)c1ccccc1NS(C)(=O)=O,4.54% (inactive)
21,CCOC(=O)c1c(NC(=O)C(C)Sc2c[nH]c3ccccc23)sc2c1CCC2 (stereo not drawn),94.5% (active)
22,CCn1c(SCC(=O)N/N=C/c2ccncc2)nc2ccccc21,-3.78% (inactive)
23,CSCCC1NC(=O)N(CC(=O)Nc2cccc(S(=O)(=O)N3CCCCCC3)c2)C1=O (stereo not drawn),9.93% (inactive)
24,CCOc1ccc(NC(=O)CN(C)C(=O)Cn2c(=O)cnc3ccccc32)cc1OCC,-5.33% (inactive)
25,Cc1[nH]c2ccccc2c1C(=O)CSCC(=O)O,98.3% (active)

row,Compound,inhibition
1,O=C1N[C@@H](Cc2ccccc2)C(=O)N2[C@@H]3N(S(=O)(=O)c4ccc(F)cc4)c4ccccc4[C@]3(Br)C[C@@H]12,-1.43% (inactive)
2,O=C(CC(n1cncn1)C(Cl)(Cl)Cl)c1ccc([N+](=O)[O-])cc1 (stereo not drawn),9.46% (inactive)
3,Cc1cccc(N2CCN(c3ccc(NC(=O)/C=C\C(=O)O)cc3)CC2)c1,99% (active)
4,Cc1cccc(Nc2nnc(SCC(=O)c3c(N)n(C4CC4)c(=O)[nH]c3=O)s2)c1C,-3.29% (inactive)
5,CCOC(=O)Cc1csc(NC(=O)CSc2nnc(-c3cccnc3)n2Cc2ccco2)n1,-5.11% (inactive)
6,Cc1ccccc1-n1c(SCC(=O)Nc2cccc3ccccc23)nc(O)cc1=O,59.8% (inactive)
7,C=CCNC(=O)COc1coc(CN2CCN(Cc3ccccc3)CC2)cc1=O,-3.07% (inactive)
8,CCC(=O)N1CCc2cc(S(=O)(=O)CCC(=O)N3CCN(c4ccccc4F)CC3)ccc21,5.15% (inactive)
9,Cc1ccc(CNC(=O)c2c(-c3ccccc3)noc2C)cc1,-6.06% (inactive)
10,O=C(CSc1nnnn1-c1ccc2c(c1)CCC2)Nc1ccc2c(c1)OCCO2,-26.1% (inactive)
11,Oc1ccc(-c2onc3ccc(Cl)cc23)cc1,81% (active)
12,CCOC(=O)CCCCCC(=O)Nc1ccc2c(c1)CC(=O)N([C@@H](C)CO)C[C@H](C)[C@@H](CN(C)Cc1ccccc1)O2,-2.17% (inactive)
13,Cc1ccc(C)c(-c2nnc(NC(=O)CS(=O)(=O)c3ccccc3)o2)c1,1.8% (inactive)
14,COc1ccccc1NC(=O)CSc1nc2sc3c(c2c(=O)n1-c1ccccc1)CCN(C)C3,99% (active)
15,CCOC(=O)N1CCN(C(=S)Nc2ccc(C)cc2C)CC1,-22.4% (inactive)
16,CC(OC(=O)c1ccc2noc(-c3ccccc3)c2c1)C(N)=O (stereo not drawn),2.68% (inactive)
17,COC(=O)C1=C(C)NC(=O)CC1c1ccccc1OC (stereo not drawn),-0.32% (inactive)
18,Cc1nn(C)c(C)c1Sc1ccccc1N,99.2% (active)
19,O=C(NCc1ccccc1CN1CCCC1)c1cccc(S(=O)(=O)Nc2ccc(F)cc2)c1,-1.54% (inactive)
20,N=c1c2c3c(sc2ncn1N)CCCC3,-10.4% (inactive)
21,Cc1ccc(NC(=O)c2cccc(S(=O)(=O)N3CCCc4ccccc43)c2)nc1,-1.14% (inactive)
22,CCN(C(=O)CSc1ncnc2sccc12)c1c(N)n(Cc2ccccc2)c(=O)[nH]c1=O,-0.954% (inactive)
23,COc1ccc(-c2c(-c3cc(OC)cc(OC)c3)n(C)c3ccc(-c4ccn[nH]4)cc23)cc1,-7.81% (inactive)
24,COc1ccc(C(=O)NCC2CCCN2S(=O)(=O)c2cccs2)cc1OC (stereo not drawn),-12.1% (inactive)
25,O=C(Nc1ccn(Cc2ccccc2)n1)c1n[nH]c([N+](=O)[O-])c1Cl,93.5% (active)

row,Compound,inhibition
1,CCOC(=O)[C@H]1[C@H]2COc3cc(OC)ccc3[C@@H]2N2C(=O)CN(Cc3ccc(Cl)cc3)C(=O)[C@@]12C,-2.14% (inactive)
2,Cc1nn(C)cc1C(=O)NNC(=S)Nc1ccc(Cl)cc1,49.6% (inactive)
3,O=C(c1cc(-c2ccc(O)cc2)on1)N1CCOCC1,99% (active)
4,Cc1cc(C)c2c(=O)[nH]c(SCC(=O)Nc3ccc(Br)cc3)nc2n1,-7.51% (inactive)
5,Cc1ccc(-n2[nH]c(C)c(/C=N/NC(=O)c3cccc([N+](=O)[O-])c3)c2=O)cc1C,97% (active)
6,CCOc1ccc(-c2nc(C)sc2CC(=O)O)cc1,-6.6% (inactive)
7,C=CC[C@@H](CC(=O)N[C@H](CO)Cc1ccccc1)C(=O)N[C@@H](COC(=O)[C@@H](CC=C)Cc1ccc(F)cc1)Cc1c[nH]c2ccccc12,10.3% (inactive)
8,O=C(CSCC(=O)Nc1cccc([N+](=O)[O-])c1)Nc1ccccc1,-3.46% (inactive)
9,COc1cc(S(=O)(=O)N2CCN(C(=O)C3CC3)CC2)ccc1NC(C)=O,-5.34% (inactive)
10,S=C(NCCc1ccccc1)N1CCCCC1,-4.5% (inactive)
11,Cc1noc(NS(=O)(=O)c2ccc(NC(=O)C34CCC(CC3)C4)cc2)c1C,6.47% (inactive)
12,O=C(NCCCc1ccccc1)C1CCC(=O)N(CCc2ccc(Cl)cc2)C1 (stereo not drawn),0.977% (inactive)
13,COc1ccc(NC(C)=O)cc1NC(=O)CN1CCN(c2ccccn2)CC1,-9.42% (inactive)
14,COc1ccc(CNC(=O)C2(CC3CC(c4ccccc4)=NO3)CCN(C(=O)c3cccc(O)c3)CC2)cc1 (stereo not drawn),-2.44% (inactive)
15,CC(=O)Nc1cccc(NC(=O)CSc2nccn2Cc2ccc(F)cc2)c1,98.1% (active)
16,COc1ccc(CC(=O)OC(C)C(=O)Nc2ccc(S(N)(=O)=O)cc2)cc1 (stereo not drawn),-3.25% (inactive)
17,C=CCC(Nc1ccccc1)c1cccc(OC)c1OC (stereo not drawn),98.9% (active)
18,CCOc1ccc(C(=O)CCC(=O)Nc2ccncc2)cc1,2.23% (inactive)
19,OC(CN1C2=NCCCN2c2ccccc21)c1ccc(Br)cc1 (stereo not drawn),9.53% (inactive)
20,COc1ccc(N2CCN(C(=O)CNC(=O)c3ccc(Br)o3)CC2)cc1,94% (active)
21,O=C(COC(=O)c1cc(S(=O)(=O)N2CCOCC2)ccc1Cl)NCCc1ccccc1,-0.788% (inactive)
22,Cc1ccc(-c2nn(-c3cccc(F)c3)cc2CNCCc2ccncc2)o1,-14.7% (inactive)
23,COc1ccc(/C=N/NC(=O)c2cccc(C(F)(F)F)c2)cc1,-3.29% (inactive)
24,CC(=O)Nn1cc2c(=O)n(C)c(=O)n(C)c2c1,-9.4% (inactive)
25,CCNC(=S)N(CCc1c(C)[nH]c2ccc(C)cc12)Cc1ccco1,69.2% (inactive)

row,Compound,inhibition
1,O=C(Cn1cnc2ccccc2c1=O)NNC(=O)c1ccccc1F,29.2% (inactive)
2,COc1ccc2sc(N(CCCN(C)C)C(=O)c3ccc(S(=O)(=O)N(C)C4CCCCC4)cc3)nc2c1,-5.65% (inactive)
3,COc1ccc(Cl)cc1C(=O)OCC(=O)NCc1cccs1,-0.428% (inactive)
4,Cn1c(SCC(=O)N2CCCCC2)nc2c(c1=O)SCC2,-0.76% (inactive)
5,Cc1cccc(NC(=O)c2sc(-c3ccccc3)nc2-c2ccc([N+](=O)[O-])cc2)c1,-3.26% (inactive)
6,Cc1ccc(CSCC(=O)N(C)CC(=O)Nc2ccc(C)cc2)cc1,-0.0315% (inactive)
7,O=C(CCCOc1ccccc1)NNC(=O)c1ccc(Cl)cc1,3.44% (inactive)
8,Cc1ccc(-n2[nH]c(C)c(/C=N/N3C(=O)c4cccc5cccc(c45)C3=O)c2=O)cc1,-15.1% (inactive)
9,Cc1cc(C)n(-c2ccc(C(=O)O)cc2[N+](=O)[O-])n1,-3.49% (inactive)
10,O=C(Nc1ncccc1O)c1ccc(S(=O)(=O)N2CCCCCC2)cc1,-12.4% (inactive)
11,Cc1nccn1CC(=O)N/N=C/c1ccc(O)c(O)c1,99.4% (active)
12,COC(=O)c1ccc(CSc2ccc(S(=O)(=O)N3CCCCC3)cn2)cc1,98.5% (active)
13,O=C(CN1C(=O)c2ccc([N+](=O)[O-])cc2C1=O)Nc1nnc(C2CC2)s1,-1.72% (inactive)
14,CC(=O)O[C@H]1CC[C@@]2(C)[C@@H](CC[C@@H]3[C@@H]2CC[C@]2(C)[C@@H](C(C)(C)O)C[C@@H]32)C1,-2.24% (inactive)
15,COc1ccc2c(c1)cc1n2CCN=C1NN,97.6% (active)
16,O=C(OCC(=O)N1CCc2ccccc21)c1ccc([N+](=O)[O-])cc1,-3.86% (inactive)
17,Cc1cccc(NC(=O)c2ccc(S(=O)(=O)N(C)CC3CCCO3)cc2)c1C (stereo not drawn),-10.6% (inactive)
18,O=C(COc1ccc(Cl)cc1)Nc1ccc2c(c1)OCO2,-11.8% (inactive)
19,COc1ccc(N2CCN(CCNC(=O)CCN3C(=O)COc4ccccc43)CC2)cc1,80.3% (active)
20,Cc1cccc(NC(=O)c2nc(S(=O)(=O)Cc3ccccc3)ncc2Cl)c1,4.68% (inactive)
21,O=C(OCCOCn1cc(Br)c(=O)[nH]c1=O)c1ccccc1,18.4% (inactive)
22,O=C(CSc1nnc(-c2cccnc2)n1Cc1ccco1)c1ccc(Cl)cc1,54.6% (inactive)
23,Cc1cccc(-n2cnc(C(=O)NNC(=S)Nc3ccccc3)c2)n1,47.8% (inactive)
